# Reference: PubChem BioAssay AID1851 (National Center for Advancing Translational Sciences (NCATS), 2009)
# Hit rate of the full screen: of about 16,000 compounds, about 5,700 (36%) were called active. Another 24% or so got no clear call; they are omitted. The list shows a part of the results. Values without a mark were called inactive. The call rests on the fitted dose curve; in most records, active means well fitted curve in the direction sought with a large enough effect; inconclusive means small, poorly fitted or top-dose-only effect, or effect the other way; inactive means no such curve, though single readings can be large or run the other way.
# Molecular target: Cytochrome P450 1A2 (Homo sapiens) (UniProt P05177)
# Sequence (P05177 whole entry, looked up): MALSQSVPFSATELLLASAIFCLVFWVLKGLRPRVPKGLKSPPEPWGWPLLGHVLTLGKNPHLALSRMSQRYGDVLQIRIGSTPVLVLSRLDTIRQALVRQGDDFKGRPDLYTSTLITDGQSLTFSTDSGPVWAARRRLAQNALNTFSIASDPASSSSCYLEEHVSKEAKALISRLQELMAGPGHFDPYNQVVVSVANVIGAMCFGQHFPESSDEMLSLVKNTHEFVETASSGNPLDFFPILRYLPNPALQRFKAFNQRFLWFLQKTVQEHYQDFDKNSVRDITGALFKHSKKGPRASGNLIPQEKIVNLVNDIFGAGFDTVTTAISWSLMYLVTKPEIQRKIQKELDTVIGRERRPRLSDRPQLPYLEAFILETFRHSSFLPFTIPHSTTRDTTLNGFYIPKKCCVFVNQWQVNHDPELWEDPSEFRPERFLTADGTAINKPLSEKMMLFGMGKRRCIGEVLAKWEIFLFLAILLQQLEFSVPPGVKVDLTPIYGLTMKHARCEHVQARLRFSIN
# Assay: Cytochrome panel assay with activity outcomes
# Conditions: recombinant CYP, pro-luciferin dealkylation, luminescence, p450-cyp1a2; series mostly up to 57.1 µM
# On the % scale 0 is the no-effect control and ±100 the full control effect.
Compound,"activity, negative = inhibition",AC50
CCS(=O)(=O)N1CCC(C(=O)NCCCN2CCCC2)CC1,–,inactive
Cc1ncc([N+](=O)[O-])n1CC(C)O (centres undefined),–,inactive
O=C(NNS(=O)(=O)c1ccccc1)c1cccnc1,2.15% [at 2.29 µM],–
COc1ccc(-n2c(=O)c(-c3cccc(Cl)c3)nc3cncnc32)cc1,–,1 µM (active)
O=C1CCC(c2ccc(-n3ccnc3)cc2)=NN1,–,0.158 µM (active)
COc1ccccc1N(CC(=O)NCC1CCCO1)C(=O)CNS(=O)(=O)c1ccc(C)cc1 (centres undefined),–,inactive
COc1cc(OC)c(NC(=S)Nc2cccc(C(C)=O)c2)cc1Cl,–,6.31 µM (active)
Fc1ccc(NC(=S)NCCc2ccccc2)c(F)c1F,–,5.62 µM (active)
Cc1c(O)c(=O)n(-c2ccccc2)n1C,–,inactive
O=C(O)[C@@H]1[C@@H](C(=O)NCc2cccnc2)[C@@H]2C=C[C@@H]1O2,-0.421% [at 2.29 µM],–
COc1ncc2nc(-c3cc(F)cc(F)c3)c(=O)n(C)c2n1,–,2 µM (active)
CS(=O)(=O)N1CCC2(CCCN(c3ccncc3)C2)CC1,–,inactive
CC(C)(C)NC[C@H](O)c1cc(O)cc(O)c1,–,inactive
COc1ccc(/C(O)=C2/C(=O)C(=O)N(Cc3cccnc3)C2c2ccco2)cc1OC (centres undefined),–,inactive
C=CC[C@@H]1C=C[C@@H](O/N=C\[C@@H](OC)[C@H](C)/C=C\CC(=O)OC)[C@@H](CO)O1,-0.319% [at 11.4 µM],–
COc1ccccc1OCCCOc1ccc([N+](=O)[O-])cc1Cl,–,2 µM (active)
COCCn1c(=O)c(-c2ccccc2)nc2cnc(Oc3ccccc3)nc21,–,1.58 µM (active)
CC(=O)N1CCC[C@@]2(CCN(c3ncccn3)C2)C1,–,inactive
COc1ccc(C2C(C#N)=C(N)Oc3n[nH]c(C)c32)cc1CN1CCN(c2ccc(F)cc2)CC1 (centres undefined),–,inactive
CCOC(=O)C1(C(=O)O)NC(=O)CC1c1ccccc1 (centres undefined),–,inactive
O=c1onc2n1-c1cc(Br)ccc1OC2,–,0.794 µM (active)
CC(C)NC(=O)N1CC[C@@]2(CCCN(C(=O)c3cc(C(F)(F)F)cc(C(F)(F)F)c3)C2)C1,–,inactive
Cc1cc(N2C(=O)C(O)=C(C(=O)c3ccco3)C2c2ccc(O)cc2)no1 (centres undefined),–,inactive
CC[C@H]1CN(C)[C@H]2Cc3c([nH]c4ccccc34)C(=O)C[C@H]1[C@H]2C(=O)OC,-10.5% [at 11.4 µM],–
